From ChEMBL document CHEMBL4513141, “CO-ADD screening of NIH (USA) - Clinical Collection” (2021)
Results with a measured potency or affinity are listed apart.

Legend:
[1] = system: Klebsiella pneumoniae; conditions: Concentration 20 uM; ASSAY_TEST Inhibition of Bacterial Growth; detection method Absorption (OD600); MEDIA CAMHB; plate type 384well; NBS; CORNING #3640; time 18 hr
[2] = system: Candida albicans; conditions: 20 µM
[3] = system: Cryptococcus neoformans; conditions: Concentration 20 uM; ASSAY_TEST Inhibition of Fungal Growth; detection method Resazurin; Absorption (OD600-OD570); plate type 384well; NBS; CORNING #3640

SMILES	Inhibition [1] [%]	Inhibition [2] [%]	Inhibition [3] [%]
COc1ccccc1N1CCN(CC(O)COc2cccc3ccccc23)CC1 (stereo not given) [NAFTOPIDIL]	-0.32	2.55	1.21
COc1ccc(C(=O)NCc2ccc(OCCN(C)C)cc2)cc1OC.Cl	9.02	4.71	-2.57
CC(=O)OCC(=O)[C@@]1(O)CC[C@H]2[C@@H]3CCC4=CC(=O)CC[C@]4(C)[C@H]3[C@@H](O)C[C@@]21C [HYDROCORTISONE ACETATE]	10.46	1.02	-7.62
Cl.c1ccc(CC2=NCCN2)cc1 [TOLAZOLINE HYDROCHLORIDE]	3.87	2.51	-1.43
CC(c1cc2ccccc2s1)N(O)C(N)=O (stereo not given) [ZILEUTON]	4.07	5.22	2.66
CN(C)CC[C@@H](c1ccc(Cl)cc1)c1ccccn1.O=C(O)/C=C\C(=O)O [DEXCHLORPHENIRAMINE MALEATE]	21.61	2.45	-7.42
OCc1cccnc1 [NICOTINYL ALCOHOL]	6.16	2.84	-7.14
N[C@@H]1CONC1=O [CYCLOSERINE]	12	1.72	-5.65
O=C(C1CCCCC1)N1CC(=O)N2CCc3ccccc3C2C1 (stereo not given) [PRAZIQUANTEL]	12.45	5.72	-0.79
CNCC[C@@H](Oc1ccccc1C)c1ccccc1.Cl [ATOMOXETINE HYDROCHLORIDE]	2.35	3.59	5.55
